Measured values published in PubChem BioAssay (EPA / NIEHS).
The source holds several records for some structures; these can differ, active in one and inactive in another. Calls of active or inactive are those of the source. The calls were made as follows: active = hit-call score of the fitted dose curve at least 0.9, where 1 is the maximum; inactive = score below 0.9.

These compounds were tested against Paired box protein Pax-6 (Homo sapiens) (UniProt P26367) (assay: ATG_Pax6_CIS: Attagene CIS-FACTORIAL HepG2 Assay for human Paired Box 6 (PAX6) (AID 2282956)). Settings: HepG2 CIS-FACTORIAL PAX6 reporter transcription, RNA readout; actives raise or lower the signal.
Paired box protein Pax-6 (Homo sapiens), sequence (P26367 whole entry, looked up): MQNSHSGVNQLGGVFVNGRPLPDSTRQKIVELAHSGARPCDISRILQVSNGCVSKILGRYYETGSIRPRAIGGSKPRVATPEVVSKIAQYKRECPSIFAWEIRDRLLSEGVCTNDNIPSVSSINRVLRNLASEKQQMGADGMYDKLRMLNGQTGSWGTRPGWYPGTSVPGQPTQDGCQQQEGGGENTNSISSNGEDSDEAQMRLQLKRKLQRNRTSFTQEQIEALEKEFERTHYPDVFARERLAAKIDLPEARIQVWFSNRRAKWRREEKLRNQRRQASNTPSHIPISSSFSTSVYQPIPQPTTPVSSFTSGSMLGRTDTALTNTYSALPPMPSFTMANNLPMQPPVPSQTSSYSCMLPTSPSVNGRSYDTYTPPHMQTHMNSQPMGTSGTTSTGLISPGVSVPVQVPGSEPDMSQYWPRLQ
Description: ATG_CIS is a cell-based, multiplexed-readout assay that uses HepG2, a human liver cell line, with measurements taken at 24 hours after chemical dosing in a 24-well plate.ATG_Pax6_CIS is one of 52 assay component(s) measured or calculated from the ATG_CIS assay. It is designed to make measurements of mRNA induction, a form of inducible reporter, as detected with fluorescence intensity signals by Reverse transcription polymerase chain reaction (RT-PCR) and Capillary electrophoresis technology.Data from the assay component ATG_Pax6_CIS was analyzed into 1 assay endpoint. This assay endpoint, ATG_Pax6_CIS, was analyzed with bidirectional fitting relative to DMSO as the negative control and baseline of activity. Using a type of inducible reporter, measures of mRNA for gain or loss-of-signal activity can be used to understand the reporter gene at the transcription factor-level as they relate to the gene PAX6. Furthermore, this assay endpoint can be referred to as a primary readout, because this assay has produced multiple assay endpoints where this one serves a reporter gene function. To generalize the intended target to other relatable targets, this assay endpoint is annotated to the dna binding intended target family, where the subfamily is paired box protein.
Human liver HepG2 cells are transiently transfected with multiple reporter transcription units (MRTUs) in 6-well plates using FuGene 6 reagent (Roche; 3 ml FuGene/1 mg DNA). The MRTU constructs are regulated by a cis-regulating element (promoter). […] A major difference between the CIS and TRANS system is that in CIS activities of endogenous TFs are measured, whereas the TRANS assay evaluates changes in activities of exogenous, chimeric NR-Gal4 proteins. […] At the end of 24 hour incubation, total RNA was isolated using TriZol reagent (Invitrogen). The isolated RNA is then reverse-transcribed using oligo(dT) primer and Mo-MLV reverse transcriptase (Invitrogen) with DNAse I (Ambion) treatment for 30 min. The one-tenth of the produced cDNA was amplified by PCR using Taq DNA polymerase (Invitrogen) and two reporter sequence-specific primers. The PCR products were fluorescently labeled by primer extension with 6-arboxyfluorescein (6-FAM) 5'-labeled reporter sequence-specific primer (2 min at 95 C, 20 s at 68 C and 10 min at 72 C) and these products were digested with 5U of HpaI (New England Biolabs) for 2h at 37 C. The fragments were purified using Qiaquick PCR columns (Qiagen), analyzed on an ABI 3130xL genetic analyzer (Applied Biosystems) with peak positions identified by using a set of X-rhodamine (ROX)-labeled MapMarker1000 molecular weight standards (BioVentures). The raw capillary electrophoresis data was processed using Attagraph software (Attagene).

| Structure (SMILES) | outcome | AC50 |
| --- | --- | --- |
| CNC(=O)Oc1cccc2c1OC(C)(C)O2 | inactive | – |
| CSc1nnc(C(C)(C)C)c(=O)n1N | inactive | – |
| CSc1nc(NC(C)C)nc(NC(C)C)n1 | inactive | – |
| CCCOc1nn(C(=O)NS(=O)(=O)c2ccccc2C(=O)OC)c(=O)n1C | inactive | – |
| CC1(C(=O)Nc2ccc(O)c(Cl)c2Cl)CCCCC1 | inactive | – |
| CC(C)[C@H](C(=O)O[C@H](C#N)c1cccc(Oc2ccccc2)c1)c1ccc(Cl)cc1 | inactive | – |
| C=C(C)[C@H]1Cc2c(ccc3c2O[C@@H]2COc4cc(OC)c(OC)cc4[C@@H]2C3=O)O1 | inactive | – |
| FC(F)C(F)(F)OCC(Cn1cncn1)c1ccc(Cl)cc1Cl (stereo not given) | – | 78.8 µM (active) |
| COP(=O)(OC)C(O)C(Cl)(Cl)Cl (stereo not given) | inactive | – |
| COc1cc(OC)nc(Sc2cccc(Cl)c2C(=O)O)n1 | inactive | – |
| COP(=O)(OC)OC(Br)C(Cl)(Cl)Br (stereo not given) | inactive | – |
| CC[C@H](C)[C@H]1O[C@]2(C=C[C@@H]1C)C[C@@H]1C[C@@H](C/C=C(\C)[C@@H](O[C@H]3C[C@H](OC)[C@@H](O[C@H]4C[C@H](OC)[C@@H](NC)[C@H](C)O4)[C@H](C)O3)[C@@H](C)/C=C/C=C3\CO[C@@H]4[C@H](O)C(C)=C[C@@H](C(=O)O1)[C@]34O)O2 | inactive | – |
| Cc1nn(-c2cc(NS(C)(=O)=O)c(Cl)cc2Cl)c(=O)n1C(F)F | inactive | – |
| CCC(=NOC/C=C/Cl)C1=C(O)CC(C2CCOCC2)CC1=O (stereo not given) | inactive | – |
| CCCCN(CC)c1c([N+](=O)[O-])cc(C(F)(F)F)cc1[N+](=O)[O-] | inactive | – |
| COc1ccc(C(=CC(=O)N2CCOCC2)c2ccc(Cl)cc2)cc1OC | inactive | – |
| C[Si](Cn1cncn1)(c1ccc(F)cc1)c1ccc(F)cc1 | – | 67.8 µM (active) |
| CCOP(=S)(Oc1cnc(C(C)(C)C)nc1)OC(C)C (stereo not given) | inactive | – |
| CC1=NNC(=O)N(/N=C/c2cccnc2)C1 | inactive | – |
| CCc1cccc(C)c1N(C(=O)CCl)C(C)COC (stereo not given) | inactive | – |

| Structure (SMILES) | outcome | AC50 |
| --- | --- | --- |
| N#CSCSC#N | inactive | – |
| O=C(O)c1cc(Oc2ccc(C(F)(F)F)cc2Cl)ccc1[N+](=O)[O-] | inactive | – |
| CCOC(=O)CC(SP(=O)(OC)OC)C(=O)OCC (stereo not given) | inactive | – |
| CCOP(=S)(OCC)Oc1cc(C)nc(C(C)C)n1 | inactive | – |
| C#CC(C)(C)NC(=O)c1cc(Cl)cc(Cl)c1 | inactive | – |
| CC(=NC#N)N(C)Cc1ccc(Cl)nc1 | inactive | – |
| O=[N+]([O-])c1cc(C(F)(F)F)c(Cl)c([N+](=O)[O-])c1Nc1ncc(C(F)(F)F)cc1Cl | inactive | 6.88 µM (active) |
| Nc1nc(N)nc(NC2CC2)n1 | inactive | – |
| C#CCC1=C(C)C(OC(=O)C2C(C=C(C)C)C2(C)C)CC1=O (stereo not given) | – | 72.1 µM (active) |
| COP(=O)(OC)SCn1c(=O)oc2cc(Cl)cnc21 | inactive | – |
| S=C1NCCN1 | inactive | – |
| CCNc1nc(Cl)nc(NC(C)(C)C#N)n1 | inactive | – |
| CCOP(=S)(OCC)SCCSCC | inactive | – |
| CCOC(=O)COc1cc(-c2nn(C)c(OC(F)F)c2Cl)c(F)cc1Cl | inactive | – |
| CCCSP(=O)(OCC)SCCC | inactive | – |
| CC(COc1ccc(Oc2ccccc2)cc1)Oc1ccccn1 (stereo not given) | inactive | – |
| O=c1ccc(=O)[nH][nH]1 | inactive | – |
| CC(C)=CC1C(C(=O)OCN2C(=O)C3=C(CCCC3)C2=O)C1(C)C (stereo not given) | – | 74 µM (active) |
| CCCOCC(=Nc1ccc(Cl)cc1C(F)(F)F)n1ccnc1 | inactive | – |
